target: AgAbp1; experiment: SPOT peptide array binding signal intensity (averaged, normalized) (arbitrary units (background-subtracted, floor 0; scale differs between SH3 domains)); higher = stronger binding of the SH3 domain to the peptide
Summary of the method: (§1)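 SH3 domains from four yeast species were expressed as GST fusions in E. coli BL21(DE3) and purified on glutathione Sepharose. Each was incubated at 10 μg/ml overnight at 4°C in TBS-based blocking buffer on cellulose membranes bearing synthetic 15-mer peptides, in which serines replaced cysteines. Bound protein was detected with anti-GST antibody, an HRP anti-mouse secondary and luminol, then imaged and quantified with Genespotter. The binding signal is the normalized, background-subtracted spot intensity averaged over replicates, in arbitrary units that are not the same from one domain to another.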

Row | Binder | SPOT peptide array binding signal intensity
1 | RFKRHRLEFPFNESE | 154

target: AgBbc1; experiment: as above
Summary of the method: as §1

Row | Binder | SPOT peptide array binding signal intensity
2 | RFKRHRLEFPFNESE | 38.5

target: AgBem1-D1; experiment: as above
Summary of the method: as §1

Row | Binder | SPOT peptide array binding signal intensity
3 | RFKRHRLEFPFNESE | 120

target: AgBzz1-D1; experiment: as above
Summary of the method: as §1

Row | Binder | SPOT peptide array binding signal intensity
4 | RFKRHRLEFPFNESE | 58

target: AgBzz1-D2; experiment: as above
Summary of the method: as §1

Row | Binder | SPOT peptide array binding signal intensity
5 | RFKRHRLEFPFNESE | 71

target: AgCyk3; experiment: as above
Summary of the method: as §1

Row | Binder | SPOT peptide array binding signal intensity
6 | RFKRHRLEFPFNESE | ≤ 0

target: AgFus1; experiment: as above
Summary of the method: as §1

Row | Binder | SPOT peptide array binding signal intensity
7 | RFKRHRLEFPFNESE | 378

target: AgHof1; experiment: as above
Summary of the method: as §1

Row | Binder | SPOT peptide array binding signal intensity
8 | RFKRHRLEFPFNESE | 28

target: AgHse1; experiment: as above
Summary of the method: as §1

Row | Binder | SPOT peptide array binding signal intensity
9 | RFKRHRLEFPFNESE | 929

target: AgLsb1; experiment: as above
Summary of the method: as §1

Row | Binder | SPOT peptide array binding signal intensity
10 | RFKRHRLEFPFNESE | 1.5

target: AgLsb4; experiment: as above
Summary of the method: as §1

Row | Binder | SPOT peptide array binding signal intensity
11 | RFKRHRLEFPFNESE | 78

target: AgMyo5; experiment: as above
Summary of the method: as §1

Row | Binder | SPOT peptide array binding signal intensity
12 | RFKRHRLEFPFNESE | 0.75

target: AgNbp2; experiment: as above
Summary of the method: as §1

Row | Binder | SPOT peptide array binding signal intensity
13 | RFKRHRLEFPFNESE | 37

target: AgRvs167; experiment: as above
Summary of the method: as §1

Row | Binder | SPOT peptide array binding signal intensity
14 | RFKRHRLEFPFNESE | 5.33

target: AgSho1; experiment: as above
Summary of the method: as §1

Row | Binder | SPOT peptide array binding signal intensity
15 | RFKRHRLEFPFNESE | 46

target: AgSla1-D1-D2; experiment: as above
Summary of the method: as §1

Row | Binder | SPOT peptide array binding signal intensity
16 | RFKRHRLEFPFNESE | 98

target: AgSla1-D3; experiment: as above
Summary of the method: as §1

Row | Binder | SPOT peptide array binding signal intensity
17 | RFKRHRLEFPFNESE | 8

target: CaAbp1-D1; experiment: as above
Summary of the method: as §1

Row | Binder | SPOT peptide array binding signal intensity
18 | RFKRHRLEFPFNESE | 759

target: CaAbp1-D2; experiment: as above
Summary of the method: as §1

Row | Binder | SPOT peptide array binding signal intensity
19 | RFKRHRLEFPFNESE | 598

target: CaBbc1; experiment: as above
Summary of the method: as §1

Row | Binder | SPOT peptide array binding signal intensity
20 | RFKRHRLEFPFNESE | 107

target: CaBem1-D1; experiment: as above
Summary of the method: as §1

Row | Binder | SPOT peptide array binding signal intensity
21 | RFKRHRLEFPFNESE | 164

target: CaBzz1-D1; experiment: as above
Summary of the method: as §1

Row | Binder | SPOT peptide array binding signal intensity
22 | RFKRHRLEFPFNESE | 34.5

target: CaBzz1-D2; experiment: as above
Summary of the method: as §1

Row | Binder | SPOT peptide array binding signal intensity
23 | RFKRHRLEFPFNESE | 34.8

target: CaCyk3; experiment: as above
Summary of the method: as §1

Row | Binder | SPOT peptide array binding signal intensity
24 | RFKRHRLEFPFNESE | 3

target: CaFus1; experiment: as above
Summary of the method: as §1

Row | Binder | SPOT peptide array binding signal intensity
25 | RFKRHRLEFPFNESE | 608

target: CaHof1; experiment: as above
Summary of the method: as §1

Row | Binder | SPOT peptide array binding signal intensity
26 | RFKRHRLEFPFNESE | 1.5

target: CaHse1; experiment: as above
Summary of the method: as §1

Row | Binder | SPOT peptide array binding signal intensity
27 | RFKRHRLEFPFNESE | 16

target: CaLsb1; experiment: as above
Summary of the method: as §1

Row | Binder | SPOT peptide array binding signal intensity
28 | RFKRHRLEFPFNESE | ≤ 0

target: CaLsb4; experiment: as above
Summary of the method: as §1

Row | Binder | SPOT peptide array binding signal intensity
29 | RFKRHRLEFPFNESE | 31

target: CaMyo5; experiment: as above
Summary of the method: as §1

Row | Binder | SPOT peptide array binding signal intensity
30 | RFKRHRLEFPFNESE | 13.2

target: CaNbp2; experiment: as above
Summary of the method: as §1

Row | Binder | SPOT peptide array binding signal intensity
31 | RFKRHRLEFPFNESE | 342

target: CaRvs167; experiment: as above
Summary of the method: as §1

Row | Binder | SPOT peptide array binding signal intensity
32 | RFKRHRLEFPFNESE | 25.7

target: CaRvs167-3; experiment: as above
Summary of the method: as §1

Row | Binder | SPOT peptide array binding signal intensity
33 | RFKRHRLEFPFNESE | 211

target: CaSho1; experiment: as above
Summary of the method: as §1

Row | Binder | SPOT peptide array binding signal intensity
34 | RFKRHRLEFPFNESE | 939

target: CaSla1-D1-D2; experiment: as above
Summary of the method: as §1

Row | Binder | SPOT peptide array binding signal intensity
35 | RFKRHRLEFPFNESE | 7

target: CaSla1-D3; experiment: as above
Summary of the method: as §1

Row | Binder | SPOT peptide array binding signal intensity
36 | RFKRHRLEFPFNESE | 4

target: ScAbp1; experiment: as above
Summary of the method: as §1

Row | Binder | SPOT peptide array binding signal intensity
37 | RFKRHRLEFPFNESE | 236

target: ScBbc1; experiment: as above
Summary of the method: as §1

Row | Binder | SPOT peptide array binding signal intensity
38 | RFKRHRLEFPFNESE | 11.5

target: ScBem1-D1; experiment: as above
Summary of the method: as §1

Row | Binder | SPOT peptide array binding signal intensity
39 | RFKRHRLEFPFNESE | 52

target: ScBzz1-D1; experiment: as above
Summary of the method: as §1

Row | Binder | SPOT peptide array binding signal intensity
40 | RFKRHRLEFPFNESE | 12

target: ScBzz1-D2; experiment: as above
Summary of the method: as §1

Row | Binder | SPOT peptide array binding signal intensity
41 | RFKRHRLEFPFNESE | 1

target: ScCyk3; experiment: as above
Summary of the method: as §1

Row | Binder | SPOT peptide array binding signal intensity
42 | RFKRHRLEFPFNESE | 112

target: ScFus1; experiment: as above
Summary of the method: as §1

Row | Binder | SPOT peptide array binding signal intensity
43 | RFKRHRLEFPFNESE | 286

target: ScHof1; experiment: as above
Summary of the method: as §1

Row | Binder | SPOT peptide array binding signal intensity
44 | RFKRHRLEFPFNESE | 5.25

target: ScHse1; experiment: as above
Summary of the method: as §1

Row | Binder | SPOT peptide array binding signal intensity
45 | RFKRHRLEFPFNESE | 1570

target: ScLsb1; experiment: as above
Summary of the method: as §1

Row | Binder | SPOT peptide array binding signal intensity
46 | RFKRHRLEFPFNESE | 36.2

target: ScLsb2; experiment: as above
Summary of the method: as §1

Row | Binder | SPOT peptide array binding signal intensity
47 | RFKRHRLEFPFNESE | 3

target: ScLsb3; experiment: as above
Summary of the method: as §1

Row | Binder | SPOT peptide array binding signal intensity
48 | RFKRHRLEFPFNESE | 80

target: ScLsb4; experiment: as above
Summary of the method: as §1

Row | Binder | SPOT peptide array binding signal intensity
49 | RFKRHRLEFPFNESE | ≤ 0

target: ScMyo3; experiment: as above
Summary of the method: as §1

Row | Binder | SPOT peptide array binding signal intensity
50 | RFKRHRLEFPFNESE | ≤ 0

target: ScMyo5; experiment: as above
Summary of the method: as §1

Row | Binder | SPOT peptide array binding signal intensity
51 | RFKRHRLEFPFNESE | 3.5

target: ScNbp2; experiment: as above
Summary of the method: as §1

Row | Binder | SPOT peptide array binding signal intensity
52 | RFKRHRLEFPFNESE | 154

target: ScPex13; experiment: as above
Summary of the method: as §1

Row | Binder | SPOT peptide array binding signal intensity
53 | RFKRHRLEFPFNESE | ≤ 0

target: ScRvs167; experiment: as above
Summary of the method: as §1

Row | Binder | SPOT peptide array binding signal intensity
54 | RFKRHRLEFPFNESE | 25.3

target: ScSho1; experiment: as above
Summary of the method: as §1

Row | Binder | SPOT peptide array binding signal intensity
55 | RFKRHRLEFPFNESE | 756

target: ScSla1-D1-D2; experiment: as above
Summary of the method: as §1

Row | Binder | SPOT peptide array binding signal intensity
56 | RFKRHRLEFPFNESE | 358

target: ScSla1-D3; experiment: as above
Summary of the method: as §1

Row | Binder | SPOT peptide array binding signal intensity
57 | RFKRHRLEFPFNESE | 11.8

target: SpAbp1-D1; experiment: as above
Summary of the method: as §1

Row | Binder | SPOT peptide array binding signal intensity
58 | RFKRHRLEFPFNESE | 419

target: SpBbc1; experiment: as above
Summary of the method: as §1

Row | Binder | SPOT peptide array binding signal intensity
59 | RFKRHRLEFPFNESE | 2.5

target: SpBzz1-D1; experiment: as above
Summary of the method: as §1

Row | Binder | SPOT peptide array binding signal intensity
60 | RFKRHRLEFPFNESE | 127

target: SpBzz1-D2; experiment: as above
Summary of the method: as §1

Row | Binder | SPOT peptide array binding signal intensity
61 | RFKRHRLEFPFNESE | ≤ 0

target: SpCyk3; experiment: as above
Summary of the method: as §1

Row | Binder | SPOT peptide array binding signal intensity
62 | RFKRHRLEFPFNESE | ≤ 0

target: SpHof1; experiment: as above
Summary of the method: as §1

Row | Binder | SPOT peptide array binding signal intensity
63 | RFKRHRLEFPFNESE | 68.2

target: SpHof1-2; experiment: as above
Summary of the method: as §1

Row | Binder | SPOT peptide array binding signal intensity
64 | RFKRHRLEFPFNESE | 12.2

target: SpHof1-3; experiment: as above
Summary of the method: as §1

Row | Binder | SPOT peptide array binding signal intensity
65 | RFKRHRLEFPFNESE | 348

target: SpHse1; experiment: as above
Summary of the method: as §1

Row | Binder | SPOT peptide array binding signal intensity
66 | RFKRHRLEFPFNESE | 640

target: SpLsb1; experiment: as above
Summary of the method: as §1

Row | Binder | SPOT peptide array binding signal intensity
67 | RFKRHRLEFPFNESE | 10.8

target: SpLsb4; experiment: as above
Summary of the method: as §1

Row | Binder | SPOT peptide array binding signal intensity
68 | RFKRHRLEFPFNESE | 30.5

target: SpMyo1; experiment: as above
Summary of the method: as §1

Row | Binder | SPOT peptide array binding signal intensity
69 | RFKRHRLEFPFNESE | 0.5

target: SpNbp2; experiment: as above
Summary of the method: as §1

Row | Binder | SPOT peptide array binding signal intensity
70 | RFKRHRLEFPFNESE | 298

target: SpPex13; experiment: as above
Summary of the method: as §1

Row | Binder | SPOT peptide array binding signal intensity
71 | RFKRHRLEFPFNESE | 15

target: SpRvs167; experiment: as above
Summary of the method: as §1

Row | Binder | SPOT peptide array binding signal intensity
72 | RFKRHRLEFPFNESE | 22.5

target: SpSla1-D1-D2; experiment: as above
Summary of the method: as §1

Row | Binder | SPOT peptide array binding signal intensity
73 | RFKRHRLEFPFNESE | ≤ 0

target: SpSla1-D3; experiment: as above
Summary of the method: as §1

Row | Binder | SPOT peptide array binding signal intensity
74 | RFKRHRLEFPFNESE | 26

From the supplement of paper PMC4466140
